The whole screen tested about 2,200 compounds, of which about 1,300 (59%) were called active. The rule behind the calls is not given here. The set was probably picked from earlier hits. These entries were drawn from the full list. A call without a number means that no potency is given here. Potency and affinity values are given separately.
test: THP-1 cell cytotoxicity, dose response, cytotoxicity control for Salmonella PhoP regulon inhibitors, S. typhimurium screen hits (AID 2253); settings: THP-1 viability, CellTiter-Glo luminescence, 72 h; series mostly up to 50 µM

Compound	outcome
Cc1nc(N)sc1Cc1ccc2c(c1)OCO2	inactive
CCSc1cc(N2CCCC2)nc(-c2cccc(C)c2)n1	inactive
O=C(CN1C(=O)c2ccccc2C1=O)N1CCN(c2ccccn2)CC1	inactive
CCN(Cc1ccccc1)C(=O)CN1C(=S)NC(C)(C)CC1C (stereo not drawn)	inactive
Cc1cccc(NC(=O)c2cc(N3C(=O)CCC3=O)ccc2Cl)n1	inactive
CC1CCN(S(=O)(=O)c2cccc(C(=O)N(C)C3CCS(=O)(=O)C3)c2)CC1 (stereo not drawn)	inactive
CN1CCN(S(=O)(=O)c2ccc(-c3ccccc3)cc2)CC1	inactive
COCCCNc1ccnc2c(Cl)cccc12	inactive
CC(C)c1ccc(NC(=O)Nc2cc3sccc3n2C)cc1	inactive
CSc1cccc(NC(=O)c2ccco2)c1	inactive
COc1ccc(Cl)cc1C(=O)Nc1ccc(NC(=O)c2ccco2)cc1	inactive
CCC(C)C(NC(=O)OCc1ccccc1)C(=O)OCN1C(=O)c2ccccc2C1=O (stereo not drawn)	inactive
COc1ccc(C(=O)Nc2cc(C)ccc2NC(=O)COc2ccccc2)cc1	inactive
COC(=O)CCC(=O)Nc1ccc(OC)cc1	inactive
Cc1sc(NC(=O)c2ccco2)c(CN2CCN(c3ccc(F)cc3)CC2)c1C	inactive
CCOC(=O)c1c(C)[nH]c(C)c1C(=O)CSc1ncccn1	inactive
COc1cc(OC)cc(C(=O)N[C@H](C(=O)OCC(=O)Nc2ccc(C(N)=O)cc2)C(C)C)c1	inactive
Cc1ccc(-c2nnc(SCC(=O)N3CCCc4ccccc43)n2N)cc1	inactive
COC(=O)c1sccc1NC(=O)C1C2C=CC(O2)C1C(=O)O (stereo not drawn)	inactive
CN(C)c1nc(N)nc(Cn2ccnc2)n1	inactive
O=C(Cc1cccs1)N(c1ccccc1)C1C=CS(=O)(=O)C1 (stereo not drawn)	inactive
CC1(C)CC(=O)C=C(Nc2ccccc2NC(=O)c2cnccn2)C1	inactive
CC(=O)N(Cc1ccc(Cl)cc1)c1cnccn1	inactive

Compound	outcome
CCn1cc(C(=O)NCCO)c(=O)c2cc(F)c(N3CCN(C)CC3)cc21	inactive
COc1ccc(N2C(=O)C3CCCN3C2c2cccc(C)c2)cc1Cl (stereo not drawn)	inactive
Cc1ccc(C(=O)CSc2ncnc3sc4c(c23)CCCC4)cc1	inactive
CSc1nnc2c3c4c(sc3nc(-n3nc(C)cc3C)n12)COC(C)(C)C4	inactive
O=C(Nn1c(O)c(C=C2N=c3ccccc3=N2)sc1=S)c1ccc(Cl)cc1	inactive
Cc1ccc(C)c(C(=O)NCc2ccncc2)c1	inactive
Cc1cc(=O)oc(C)c1C(=O)NCc1cccnc1	inactive
Cc1ccc(NC(=S)NCc2cccnc2)cc1	inactive
S=C(Nc1ccc(Cl)c(Cl)c1)N1CCOCC1	inactive
COc1ccc(Br)cc1C(=O)NCc1cccnc1	inactive
S=C(NCc1cccnc1)Nc1cccc(Cl)c1	inactive
C=CCSc1nnc(-c2ccc(Cl)cc2Cl)o1	inactive
COc1c(N2CCN(C(=S)Nc3ccc(F)cc3)C(C)C2)c(F)cc2c(=O)c(C(=O)O)cn(C3CC3)c12 (stereo not drawn)	inactive
COc1c(N2CCNC(C)C2)c(F)cc2c(=O)c(C(=O)O)cn(C3CC3)c12 (stereo not drawn)	inactive
COc1c(N2CCN(C(=S)NC3CC4CCC3C4)C(C)C2)c(F)cc2c(=O)c(C(=O)O)cn(C3CC3)c12 (stereo not drawn)	inactive
CNC(=S)N1CCN(c2c(F)cc3c(=O)c(C(=O)O)cn(C4CC4)c3c2OC)CC1C (stereo not drawn)	inactive
CC(=O)Nc1c(C#N)c(C(C)(C)C)cn1C	inactive
COc1ccc(N(CC(=O)Nc2ccccc2SC)S(C)(=O)=O)cc1OC	inactive
COc1ccc(S(=O)(=O)N2Cc3ccccc3CC2C(=O)N2CCOCC2)cc1OC (stereo not drawn)	inactive
CCN1C(=O)/C(=C/N2CC(C)CC(C)C2)SC1=S (stereo not drawn)	inactive
Cc1ccc(NC2CC(=O)N(Cc3ccccc3)C2=O)cc1 (stereo not drawn)	inactive
CCc1ccc(NC(=O)c2noc3c2CCc2ccccc2-3)cc1	inactive
Cc1ccc(N2C(=O)CC(n3ccnc3)C2=O)cc1C (stereo not drawn)	inactive

Compound	outcome
COc1ccc2cc(C)c3nnc(SCC(=O)Nc4nc(-c5ccccc5)cs4)n3c2c1	inactive
CN(C)CC(=O)Nc1nc(-c2ccccc2)cs1	inactive
CS(=O)(=O)c1ccc([C@@H](O)[C@@H](CO)NC(=O)C(Cl)Cl)cc1	inactive
CCOCc1nnc(NC(=O)COC)s1	inactive
CC(NC(=O)CSc1nc2c(cc1C#N)CN(C)CC2)c1ccccc1 (stereo not drawn)	inactive
COc1cccc(C=NCCNC(=O)c2nonc2N)c1O	inactive
O=C1CCc2cc(S(=O)(=O)N3CCN(c4cccc(Cl)c4)CC3)ccc2N1	inactive
CCN(CC)c1ccc(/C=C(\C#N)C(=O)NCc2ccco2)cc1	inactive
CCOC(=O)C1CCCN(S(=O)(=O)c2ccc(Br)c(OC)c2)C1 (stereo not drawn)	inactive
CCn1cc(C(=O)O)c(=O)c2cc(F)c(N3CCN(C(=S)Nc4ccc(OC)cc4)CC3)cc21	inactive
C/C(Nc1ccc(F)cc1)=C(/C#N)C(N)=O	inactive
Cc1cc(-c2c(C)n([O-])c(C)c(C)[n+]2=O)ccc1F	inactive
CCC(Sc1ncccc1C(=O)OC(C)C)C(=O)N1CCOCC1 (stereo not drawn)	inactive
Cc1cc(NC(=O)c2cnn3cccnc23)no1	inactive
CCn1cc(C(=O)NCCCO)c(=O)c2cc(F)c(N3CCN(C)CC3)cc21	inactive
O=c1[nH]c(CSc2nnc(NCCCN3CCOCC3)s2)nc2cc(Cl)ccc12	inactive
C=CC#CC[N+]1(CC#Cc2ccccc2)CCOCC1	inactive
CN1CCCC(OC(=O)c2ccc(Cl)cc2)C1 (stereo not drawn)	inactive
O=C(O)/C=C/C(=O)Nc1cccc(C(F)(F)F)c1	inactive
FC(F)(F)c1cccc(NC(=S)NCCN2CCOCC2)c1	inactive
c1ccc(-c2nnc(SCCC3OCCCO3)o2)cc1	inactive
Cc1cc(-c2csc(NC(=O)c3ccc(C#N)cc3)n2)c(C)n1Cc1ccco1	inactive
Cc1ccc(CNC(=O)C2CCCN(S(=O)(=O)c3c(C)noc3C)C2)cc1 (stereo not drawn)	inactive

Compound	outcome
Cc1cccc(-n2c(N)cc(=O)[nH]c2=S)c1C	inactive
Cc1cc(C)c(NC(=O)c2cn3c4c(c(N5CCN(C)CC5)c(F)cc4c2=O)OCC3C)c(C)c1 (stereo not drawn)	inactive
Cc1ccc(N2C(=O)CC(Nc3ccccc3)C2=O)cc1 (stereo not drawn)	inactive
CC1(C)CC(=O)C(C(=O)/C=C/NCCc2ccccc2)C(=O)C1	inactive
COc1cc(C2C(C(=O)c3ccc(C)o3)=C(O)C(=O)N2CCc2ccccc2)ccc1O (stereo not drawn)	inactive
c1ccc(COc2cccc(CN3CCN(c4ccccn4)CC3)c2)cc1	inactive
O=c1[nH]c(CN2CCCCC2)nc2ccccc12	inactive
CCCC(=O)c1c[nH]c(C(=O)NCCCN2CCOCC2)c1	inactive
CCOc1ccc(S(=O)(=O)NNC(=S)Nc2ccc(Br)cc2)cc1	inactive
O=C(CSc1nc2ccccc2o1)Nc1ccc(N2CCOCC2)c(Cl)c1	inactive
O=C(CSc1nc2ccccc2o1)Nc1ccc(N2CCOCC2)cc1	inactive
CCCCC(=O)NCCNC(=O)c1cc(OCC(F)(F)F)ccc1OCC(F)(F)F	inactive
COc1ccc(-c2ccc(-c3noc(-c4cccs4)n3)c(OC)n2)cc1	inactive
Cc1noc(C)c1CSc1nc2ccccc2nc1NS(=O)(=O)c1ccc(Cl)cc1	inactive
Fc1cccc(NCc2cn3ccccc3n2)c1	inactive
COc1ccc(CN2C(=O)Cc3c2nc(N)c2c(N)nc(N4CCCCC4)c(C#N)c32)cc1	inactive
CCn1cc(C(=O)O)c(=O)c2cc(F)c(N3CCN(C(=S)NC(=O)c4ccccc4)CC3)cc21	inactive
CCCCNC(=O)c1cn(CC)c2cc(N3CCN(C)CC3)c(F)cc2c1=O	inactive
CCCNC(=O)c1cn(CC)c2cc(N3CCN(C)CC3)c(F)cc2c1=O	inactive
CCn1cc(C(=O)O)c(=O)c2cc(F)c(N3CCN(C(=S)NC(=O)c4ccccc4F)CC3)cc21	inactive
N#C/C=C(/N)c1ccc(Br)cc1	inactive
Oc1ccccc1-c1nc(/C=C/c2ccccc2)nn1-c1ccccc1	inactive
CCn1cc(C(=O)O)c(=O)c2cnc(N3CCNCC3)nc21	inactive

Compound	outcome
N#Cc1c(N)n[nH]c1-c1cc2c([nH]1)CCCC2	inactive
O=C(CCN1C(=O)C2C3C=CC(C3)C2C1=O)N1CCN(c2cccc(Cl)c2)CC1 (stereo not drawn)	inactive
O=C(CSc1ccc(Cl)cc1)Nc1ccccc1N1CCN(C(=O)c2ccc(Cl)cc2)CC1	inactive
CN(C(=O)c1cccc(C#N)c1)c1nnc(-c2cnccn2)s1	inactive
NC(=O)N1OCC2COc3ccc4ccccc4c3C21 (stereo not drawn)	inactive
COc1c(N2CCN[C@H](C)C2)c(F)cc2c(=O)c(C(=O)O)cn(C3CC3)c12	inactive
COC(=O)c1sccc1NC(=O)c1csc2c1CCCC2	inactive
COc1cc(C2Nc3cccc4cccc(c34)N2)cc(OC)c1OC(C)=O	inactive
CC(=O)Oc1c2occc2cc2ccc(=O)oc12	inactive
CCOc1ccc2nc(COC(=O)c3ccco3)c(C(C)=O)[n+]([O-])c2c1	inactive
CC1=CC(C)(C)n2c(O)c(C3=NC(=S)NC3=O)c3cc(OC(=O)c4cccc5ccccc45)cc1c32	inactive
COC(=O)c1cn(C(=O)c2cccs2)c2ccccc12	inactive
Cc1nc(-c2ccccn2)sc1C(=O)Nc1ccc(F)cc1F	inactive
Cc1cc2cc(CNS(=O)(=O)c3ccc4ccccc4c3)ccc2n1C	inactive
Cc1c(NS(=O)(=O)c2ccccc2)c(=O)n(-c2ccccc2)n1C	inactive
C=CCSc1ncnc2sc(C)c(C)c12	inactive
c1ccn2c(CNc3ncnc4sccc34)nnc2c1	inactive
N/C(=N\OC(=O)c1cccs1)C1(c2ccc(Cl)cc2Cl)CC1	inactive
COc1ccc(C(C)=O)c2c(O)cccc12	inactive
Cc1ccc(C2NNC(=O)C2NC(=O)c2ccccc2)cc1 (stereo not drawn)	inactive
Cc1ccc(S(=O)(=O)NNC(=O)c2ccc(O)cc2)cc1	inactive

— PubChem BioAssay AID2253 (Southern Research Specialized Biocontainment Screening …, 2010)
